In the library only some 2.3% were active in any assay of this set; here they are far more common.
Bim-Mcl-1 – disrupts Bim peptide binding to human Mcl-1; Q07820; Bead-based flow cytometry, Bim peptide-Mcl-1 binding; inhibition, % at 10 µM; 0.1% of 190,000 active; AID 1009; in the data active = inhibition above about 40%
Target sequence (Q07820 whole entry, looked up): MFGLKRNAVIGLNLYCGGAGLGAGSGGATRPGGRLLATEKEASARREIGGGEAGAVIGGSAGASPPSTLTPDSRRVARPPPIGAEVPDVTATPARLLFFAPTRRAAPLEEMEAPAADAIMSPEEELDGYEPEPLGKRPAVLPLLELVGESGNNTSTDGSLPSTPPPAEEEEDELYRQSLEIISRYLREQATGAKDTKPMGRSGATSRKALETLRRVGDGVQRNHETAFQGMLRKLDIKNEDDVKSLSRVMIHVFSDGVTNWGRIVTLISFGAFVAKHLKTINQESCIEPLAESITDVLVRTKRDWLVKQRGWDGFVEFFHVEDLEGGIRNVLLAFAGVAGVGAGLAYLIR
GLD-1 RNA inh – GLD-1-TGE RNA interaction inhibition (C. elegans); purified GLD-1 + fluorescein TGE RNA, fluorescence polarization; inhibition, % at 5.96 µM; 0.44% of 320,000 active;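 active = percent inhibition above a per-plate cutoff, the plate mean of test compounds plus 3 SD, cut at about 30% in these data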
Mcl1-Bid inh – Mcl-1/Bid interaction inhibition. inhibition, % at 21.7 µM. AID 1021. Q07820. TR-FRET Mcl-1/Bid-Dy647 peptide binding, 1536-well. 0.97% of 220,000 active;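 active = compounds that cut the binding signal by more than half at the single screening dose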;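 also: His-tagged Mcl-1 with europium anti-His antibody binding Bid BH3 peptide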
Bcl-xL primary – blocks human Bcl-xL binding to Bim BH3 peptide; Q07817; AID 2129; 0.7% of 320,000 active; inhibition, % at 10.9 µM; GST-Bcl-xL / FITC-Bim BH3 peptide fluorescence polarization;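 active = inhibition above the mean of all tested compounds plus 3 SD, cutoff set per campaign, cut at about 30% in these data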;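 also: inhibitors lower millipolarization by displacing the labeled peptide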
Target sequence (Q07817 whole entry, looked up): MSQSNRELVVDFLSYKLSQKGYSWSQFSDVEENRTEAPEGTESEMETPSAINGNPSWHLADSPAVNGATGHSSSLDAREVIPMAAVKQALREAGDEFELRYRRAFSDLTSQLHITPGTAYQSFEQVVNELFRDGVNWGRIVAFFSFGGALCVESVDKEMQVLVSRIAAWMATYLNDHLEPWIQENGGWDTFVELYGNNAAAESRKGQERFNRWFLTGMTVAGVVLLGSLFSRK
Mcl1 Noxa PPI – disrupts binding of human Mcl-1 to Noxa peptide; TR-FRET Mcl-1/Noxa peptide binding, 2 h; 1.5% of 220,000 active; inhibition, % at 21.7 µM;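 active = compounds that cut the protein-peptide binding signal by more than 50% relative to plate controls in a single-dose test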;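 also: His-tagged Mcl-1 with rhodamine Noxa BH3 peptide and terbium anti-His antibody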
MCL1-BIM inh – MCL1-BIM-BH3 interaction inhibition (human). AID 2057. inhibition, % at 10.9 µM. 0.68% of 320,000 active. GST-MCL1 / FITC-Bim-BH3 fluorescence polarization;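 active = inhibition above the mean inhibition of all tested compounds plus 3 SD, set per campaign, cut at about 40% in these data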;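 also: higher means more loss of mP so more displacement of Bim peptide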
Each line names hits and unclear results; the compound was inactive in the other large screens.

O=C(Nc1ccc([N+](=O)[O-])cc1)Nc1nc(-c2ccc(Cl)s2)cs1	Mcl1 Noxa PPI 82
Nc1c(C(=O)NCC2CCCO2)sc2nc3c(c(-c4ccco4)c12)CC/C3=C\c1ccco1 (stereo unspecified)	Bim-Mcl-1 44.0, Mcl1-Bid inh 79.8, Mcl1 Noxa PPI 98.2 (no result: GLD-1 RNA inh, Bcl-xL primary, MCL1-BIM inh)
CCS(=O)(=O)C1=NN2C(=N)/C(=C\c3ccc(SCc4ccco4)o3)C(=O)N=C2S1	Mcl1 Noxa PPI 80 (no result: GLD-1 RNA inh, Bcl-xL primary, MCL1-BIM inh)
COc1ccc(-n2c(=O)cc(N3CCOCC3)[nH]c2=O)cc1	Mcl1-Bid inh 91.6
O=Cc1[nH]c2ccccc2c1N(C(=O)CCl)c1ccc([N+](=O)[O-])cc1	Mcl1 Noxa PPI 92.1 (no result: Bim-Mcl-1)
CC(C(=O)O)n1nc2ccccc2n1 (stereo unspecified)	Mcl1-Bid inh 71.3
O=[N+]([O-])c1ccc2[nH]c(O)c(N=Nc3ccc(F)cc3)c2c1	none (no result: Bim-Mcl-1, Mcl1-Bid inh, Mcl1 Noxa PPI)
COc1ccc(NC(=O)CSc2nnc(N)s2)cc1	none
COc1ccc(-n2c(O)c(/C=N/NS(=O)(=O)c3ccc(C)cc3)c3ccccc3c2=O)cc1OC	Bcl-xL primary 48
O=C(N/N=C/c1cc2c(c([N+](=O)[O-])c1)OCO2)c1ccncc1	none (no result: Bim-Mcl-1, Mcl1-Bid inh, Mcl1 Noxa PPI)
CN1C2C=C3C(C#N)=C(N)C(C#N)(C#N)[C@@H](c4ccsc4)[C@@H]3C1CC2 (stereo partly specified)	Bim-Mcl-1 53.0
O=C(/C=C/c1cccs1)N1CCN(c2ccc(O)cc2)CC1	Mcl1 Noxa PPI 79
O=C(CN1CCc2ccccc2C1)Nc1cc(S(=O)(=O)N2CCOCC2)ccc1N1CCCC1	none
CCOC(=O)N1CC=C2C(C#N)=C(N)C(C#N)(C#N)[C@H](c3ccccc3OCC)[C@H]2C1	none
O=c1[nH]c2cc3c(cc2cc1CN(Cc1cccnc1)Cc1nnnn1Cc1ccco1)OCCO3	Bcl-xL primary 33.6, MCL1-BIM inh 43.9
O=C(Nc1cccc(S(=O)(=O)N2CCOCC2)c1)c1cc2c(s1)CCC2	none
CCOC(=O)c1ccc(Oc2cn[nH]c2-c2ccc(OCC(=O)NN)cc2O)cc1	none (no result: Bim-Mcl-1, Mcl1-Bid inh, Mcl1 Noxa PPI)
CCOC(=O)C1(C)NC(c2ccc(OC)c(OC)c2)C2C(=O)N(CC)C(=O)C21 (stereo unspecified)	none
O=C(O)C1CCCCC1C(=O)Nc1nc(-c2ccc(Cl)s2)cs1 (stereo unspecified)	Mcl1 Noxa PPI 71
COc1ccc(CC(=O)NCc2cccs2)cc1	Mcl1 Noxa PPI 63.0
CCN1CCN(CNC(=O)c2cnccn2)CC1	none
O=c1cc(N2CCN(c3ccccc3)CC2)[nH]c(=O)n1-c1ccccc1Cl	none
CCOC(=O)N/N=C(\c1ccccc1)C(O)c1ccccc1 (stereo unspecified)	none
CCC(=O)N(CC)C1=C(O)c2ccccc2C(=O)C1=O	Mcl1 Noxa PPI 84.7
CCOC(=O)c1nnc(-c2ccc(C)cc2)nc1Sc1ccccc1Cl	none
COc1cccc(C(=O)NCCCNC(=O)c2cccc(OC)c2)c1	none (no result: Bim-Mcl-1, Mcl1-Bid inh, Mcl1 Noxa PPI)
O=c1c2c(nc3cc(-c4ccc(F)cc4)[nH]n13)CCCC2	Mcl1 Noxa PPI 52
COCCn1nnnc1CN1CCN2CCCC2C1 (stereo unspecified)	none
O=C(NCc1cccs1)c1ccc2ccccc2n1	none
c1ccc2cc3[nH]c(CN4CCOCC4)nc3cc2c1	none
CCC(=O)Nc1ccc(C(=O)Cn2ncc(Cl)c(Cl)c2=O)cc1	none (no result: Bim-Mcl-1)
CCOC(=O)c1ccc(NC(=O)Cn2ncc(Cl)c(Cl)c2=O)cc1	Mcl1 Noxa PPI 81
O=C1NCCCC2c3c(cc(Br)c(O)c3Br)OC12N1CCOCC1 (stereo unspecified)	Mcl1 Noxa PPI 62
COc1ccc(-n2c(O)c(/C=N/NS(=O)(=O)c3cc(C)ccc3C)c3ccccc3c2=O)cc1OC	Bcl-xL primary 54
CN(C)c1ccc(NS(=O)(=O)c2cc(Cl)ccc2Cl)cc1	Mcl1 Noxa PPI 69
O=c1oc2ccccc2c(Nc2ccc3ccccc3c2)c1[N+](=O)[O-]	Mcl1 Noxa PPI 67
Nc1nnc(SCC(=O)N2CCN(c3ccccc3)CC2)n1-c1ccccc1	Mcl1-Bid inh 97
Fc1cc2nc(-c3ccncc3)[nH]c2cc1F	Mcl1-Bid inh 71
Cc1ccc(S(=O)(=O)NC(N)=NCCc2ccc(Cl)cc2)cc1C	none
COc1ccc(Cl)cc1NC(=O)C(C)N1CCN(C/C=C/c2ccccc2)CC1 (stereo unspecified)	Mcl1-Bid inh 51
Cc1ccc(C2C(C#N)=C(N)SC(N)=C2C#N)o1	Mcl1 Noxa PPI 84
CCCC1(C(=O)OCC)NC(c2cc(OC)c(OC)c(OC)c2)C2C(=O)N(CC)C(=O)C21 (stereo unspecified)	Bim-Mcl-1 81.0
O=C(N/N=C/c1ccc(O)c(O)c1)c1ccc(CSc2cccc3cccnc23)cc1	Mcl1 Noxa PPI 76.1
CCCCn1c(NCc2cccs2)nc2ccccc21	Mcl1 Noxa PPI 50.5
COc1cc(C2C(C#N)=C(N)OC3=C2C(=O)CCC3)c([N+](=O)[O-])cc1OC (stereo unspecified)	GLD-1 RNA inh 98, Bcl-xL primary 156, Mcl1 Noxa PPI 97, MCL1-BIM inh 194
CN(C)CCNC(=O)Cc1ncc(C(F)(F)F)cc1Cl	none
O=C(N/N=C/c1ccc(-c2ccccc2[N+](=O)[O-])o1)c1cccnc1	none
Cc1cccc(NC(=O)CCS(=O)(=O)c2ccc3c(c2)NC(=O)CS3)n1	Bcl-xL primary 31 (no result: Bim-Mcl-1, Mcl1-Bid inh, Mcl1 Noxa PPI)
O=C(NCc1cccnc1)/C(=C\c1ccc(-c2ccc(Br)cc2)o1)S(=O)(=O)c1ccccc1	Mcl1-Bid inh 52.1
Nc1nnc(SCC(=O)N2CCN(c3cccc(Cl)c3)CC2)n1-c1ccccc1	none
CCC(C)NC(=O)C1CC(c2ccc(OC)cc2)=NO1 (stereo unspecified)	none
O=C(O)CCC(CNS(=O)(=O)c1ccccc1)C(F)(F)F (stereo unspecified)	Mcl1 Noxa PPI 69.7
COc1ccc(NC(=O)COc2ncnc3ccccc23)cc1S(=O)(=O)N1CCOCC1	Bim-Mcl-1 41
N#Cc1ccccc1NC(=O)CC1c2ccccc2Oc2ccccc21	none
COc1ccccc1-c1cc(C(F)(F)F)nc(S(=O)(=O)CCCC(=O)NCc2ccc(F)cc2)n1	none
COC(=O)CSC(=S)N1C(C)CCCC1C (stereo unspecified)	none
CCOP(=O)(c1ccc(N(C)C)cc1)C(O)c1ccccc1OC (stereo unspecified)	none
N/C(=N\N=C/c1ccc(F)cc1)N/N=C\c1ccc(F)cc1	none (no result: Bim-Mcl-1, Mcl1-Bid inh, Mcl1 Noxa PPI)
Cn1c(SCc2ccc(Cl)cc2)nc(C(F)(F)F)cc1=O	none
COC(=O)c1ccc(/C=N/NC(=O)c2ccccc2Cl)cc1	none
COc1ccc(N2CCN(C(=O)NC3CCCCC3)CC2)cc1	none
CCC(C)NC(=O)C1CCN(CCCc2ccccc2)CC1 (stereo unspecified)	none (no result: Bim-Mcl-1, Mcl1-Bid inh, Mcl1 Noxa PPI)
O=C(O)CCc1nc(-c2cccs2)no1	Mcl1 Noxa PPI 84
COc1cc2c(=O)n(Cc3ccccc3)c(=O)n(CC(=O)NCc3ccco3)c2cc1OC	Mcl1-Bid inh 52.5 (no result: GLD-1 RNA inh, Bcl-xL primary, MCL1-BIM inh)
